High-throughput results (PubChem BioAssay)
MEKK3 PB1 HTS – raises or lowers MEK5 binding to the human MEKK3 PB1 domain; binding response (% of control), % at 10 µM; actives 1.4% (n = 290,000); bead-based flow cytometry, Alexa488-MEK5 binding to MEKK3; actives lie on both sides; 0 = blocked by unlabeled MEK5, 100 = vehicle; AID 1529;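 active = binding response more than 3 SD above or below the average of its plate-row segment, actives on both sides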;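 note: Alexa488 bead fluorescence after subtracting the streptavidin-only scavenger bead signal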
Target sequence (Q99759 whole entry, looked up, the tested form may be a part): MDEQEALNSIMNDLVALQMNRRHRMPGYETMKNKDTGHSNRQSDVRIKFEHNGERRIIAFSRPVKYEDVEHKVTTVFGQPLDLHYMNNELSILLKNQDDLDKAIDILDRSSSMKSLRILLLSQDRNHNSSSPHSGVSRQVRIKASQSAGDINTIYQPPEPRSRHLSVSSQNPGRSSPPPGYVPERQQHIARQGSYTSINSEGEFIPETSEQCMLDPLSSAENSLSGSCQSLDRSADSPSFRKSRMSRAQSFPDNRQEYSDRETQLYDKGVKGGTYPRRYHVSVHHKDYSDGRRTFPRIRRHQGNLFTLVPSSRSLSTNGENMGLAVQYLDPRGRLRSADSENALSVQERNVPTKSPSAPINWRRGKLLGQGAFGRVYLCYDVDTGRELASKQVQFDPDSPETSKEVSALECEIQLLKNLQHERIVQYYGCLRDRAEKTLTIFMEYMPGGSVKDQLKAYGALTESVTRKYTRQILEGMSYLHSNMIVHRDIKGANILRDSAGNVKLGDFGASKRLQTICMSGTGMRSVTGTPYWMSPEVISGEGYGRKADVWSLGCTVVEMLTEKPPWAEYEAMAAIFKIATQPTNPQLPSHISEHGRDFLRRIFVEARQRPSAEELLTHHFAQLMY
MEKK2mut PB1 HTS – signal of MEK5 binding to mutant human MEKK2 PB1 domain | actives 0.35% (n = 290,000) | percent response, % at 10 µM | AID 1530 | bead flow cytometry, Alexa488-MEK5 binding to MEKK2 mutant; in the data active = percent response above about 24%, passing the limit was not always enough
MEKK2wt PB1 HTS – raises or lowers MEK5 binding to wildtype human MEKK2 PB1 domain; Q9Y2U5; bead flow cytometry, Alexa488-MEK5 binding to MEKK2 WT; actives lie on both sides; binding response (% of control), % at 10 µM; actives 1.1% (n = 290,000); in the data active = binding response below about 67% or above about 130%
SKN-1 block – blocks SKN-1 activity in C. elegans; C. elegans VP596 Pgst-4::GFP/RFP ratio, acrylamide-induced, 24 h; inhibition, % at 21.8 µM; actives 0.49% (n = 360,000);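 active = interference check ratio from 0.5 to 1.5 plus GFP to RFP signal ratio inhibition reaching or exceeding a fixed threshold, cut at about 30% in these data, passing the limit was not always enough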
CendR NRP1 mod – modulators of CendR peptide binding to human neuropilin-1; O14786; FAM-RPARPAR peptide binding to NRP-1, fluorescence polarization; inhibition, % at 25 µM; actives 0.85% (n = 360,000); AID 602438;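 active = inhibition or corrected inhibition above about 18%, plus a signal ratio from 0.5 to 1.5, limit read from the data, passing the limit was not always enough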
Numbers without * were called inactive; ? = inconclusive; · = not tested or not shown; [ ] = remark or other dose. Hits are enriched below; roughly 3.2% of the tested compounds scored in any of these assays.

SMILES | MEKK3 PB1 HTS | MEKK2mut PB1 HTS | MEKK2wt PB1 HTS | SKN-1 block | CendR NRP1 mod
c1csc(Cn2nnnc2CN2CCN(c3nc4ccccc4s3)CC2)c1 | 104.0 | 4.0 | 107.0 | 36.2* | -8.1
CCCCn1c(N)c(N(CC)C(=O)C2COc3ccccc3O2)c(=O)[nH]c1=O (stereo not drawn) | · | · | · | 3.4 | 3.3
COc1cccc(COc2cc3ccccc3nc2C)c1 | 102.0 | -1.0 | 102.0 | 44.6* | -5.5
Cn1c(=O)c2cc(NC(=O)CCc3ccc4c(c3)OCO4)ccc2n1Cc1ccc(F)cc1 | · | · | · | 13.6 | -5.5
O=C(c1ccc(OC2CCN(C/C=C/c3ccc(F)cc3)CC2)cc1)N1CCCC1 | 97.0 | -2.0 | 105.0 | -11.5 | 9.8
CC(OC(=O)C1=Cc2ccccc2OC1)C(=O)NCC1CCCO1 (stereo not drawn) | · | · | · | -0.2 | -23.3
CC1(OC(=O)C2CCCC2)C(=O)C=C2C=C(c3ccsc3)N(CC3CC3)C=C2C1=O (stereo not drawn) | 106.0 | 4.0 | 85.0 | 10.3 | 22.0
Cc1ccc(CNC(=O)c2cc3c(s2)CS(=O)(=O)C3)cc1 | 2.0*[inhibitor] | -17.0 | 0.0*[inhibitor] | 17.0 | 7.6
CC(C)N1CCc2c(sc(NC(=O)c3ccc4ccccc4c3)c2C(N)=O)C1 | 103.0 | 14.0 | 134.0* | 9.6 | -150.7
Cc1cn([C@H]2C[C@H](O)[C@@H](CCC(=O)NCCc3ccc4ccccc4c3)O2)c(=O)[nH]c1=O | · | · | · | -1.1 | 22.0*
CCOC(=O)C1CCCN(S(=O)(=O)c2ccc(S(=O)(=O)N3CCCC3)cc2)C1 (stereo not drawn) | · | · | · | -3.6 | -3.4
N#Cc1ccc(OCc2nnc(SCC(=O)c3ccccc3)n2-c2ccccc2)cc1 | 110.0 | -3.0 | 100.0 | 12.4 | 30.7*
Cc1ccc(Nc2nc(N/N=C/c3c[nH]c4ccccc34)nc(N3CCOCC3)n2)cc1 | 145.0* | 2.0 | 121.0 | 10.5 | -0.2
CC1=C(C(=O)N(C)C)CC(CC(=O)NCCc2ccccn2)C(=O)N1Cc1ccc(F)cc1 (stereo not drawn) | · | · | · | 7.3 | -5.4
O=[N+]([O-])c1ccc2oc(C(O)c3cccc(Cl)c3)cc2c1 (stereo not drawn) | 94.0 | -6.0 | 93.0 | 11.0 | 4.9
C/C=C\C(=O)Nc1cccc(C2=NOC3(C2)C[C@H](C(N)=O)N(C(=O)/C=C/CC)C3)c1 (stereo partly drawn) | 99.0 | -9.0 | 97.0 | 1.9 | 0.5
CCN1C(=O)/C(=C/C=C2/Sc3ccccc3N2CCO)SC1=S | 74.0 | -7.0 | 71.0 | 29.3 | -124.0
O=C(Nc1ccc(C#Cc2ccccc2)cc1)C1CC1 | 102.0 | -2.0 | 101.0 | 46.9* | -5.3
O=C(COc1cc(Cl)c(Cl)cc1Cl)Nc1ccc([N+](=O)[O-])cc1Cl | 93.0 | 9.0 | 91.0 | 14.6 | 24.3*
Clc1ccc(Cn2nnc(-c3ccccc3)n2)cc1 | 110.0 | 6.0 | 106.0 | 53.6* | -0.4
N#C/C(=C\c1ccco1)Sc1nc2ccccc2s1 | ? | -47.0 | ? | 44.5* | -13.1
Nc1cc(Cl)ccc1Oc1ccc(Cl)cc1 | 110.0 | 4.0 | 111.0 | 32.9 | -5.0
O=C(c1cc(COc2ccc(F)cc2F)on1)N1C[C@H]2CC[C@H]1C2 | 103.0 | 6.0 | 103.0 | -7.1 | -3.9
Clc1ncccc1-c1nnn(-c2ccccc2Br)n1 | 100.0 | 3.0 | 101.0 | 53.4* | -2.8
CCCCCCCCN1C(=O)[C@H](CC(=O)N2CCOCC2)C[C@@]2(C(=O)OCC)CCCC=C12 | · | · | · | 14.4 | 2.1
SMILES | MEKK3 PB1 HTS | MEKK2mut PB1 HTS | MEKK2wt PB1 HTS | SKN-1 block | CendR NRP1 mod
O=C(OCc1ccc(Br)cc1F)c1cc2ccccc2oc1=O | 103.0 | -7.0 | 95.0 | 1.8 | 10.0
COc1ccc(CC(=O)OCc2cc3ccccc3[nH]c2=O)cc1 | 97.0 | 3.0 | 99.0 | -1.6 | 25.4*
O=C(CCN1CCOCC1)NC1CCCN(Cc2ccccc2F)C1 (stereo not drawn) | 98.0 | 5.0 | 102.0 | 15.3 | -3.4
Cc1cc(CN(Nc2ccccc2)c2ccccc2)cc(C)n1 | · | · | · | 8.5 | -0.7
O=C(NC(c1cccnc1)c1ccc2c(c1)OCO2)C1CCN(CCOc2ccc(Cl)cc2Cl)CC1 (stereo not drawn) | · | · | · | 7.2 | -2.5
COc1ccc(C(O)c2cnc(C)n2Cc2ccccc2)cc1 (stereo not drawn) | · | · | · | 11.2 | 4.6
O=C(O)/C=C/C(=O)Nc1ccc(OCc2ccccc2)cc1 | 99.0 | -2.0 | 98.0 | 8.0 | 22.1*
Clc1ccc(N2CCN(c3ccnc(Cl)n3)CC2)cc1 | · | · | · | 56.7* | 0.2
O=C(O)c1ccc2c(c1)C1C=CCC1C(c1cc3c(cc1Br)OCO3)N2 (stereo not drawn) | 100.0 | -6.0 | 98.0 | -1.7 | -21.0
CCc1ccc(C(=O)c2cnc3ccc(OC)cc3c2N2CCN(CC)CC2)cc1 | 56.0 | -7.0 | 82.0 | 1.9 | -1.3
CCOc1ccccc1CN1CCNC(=O)C1CC(=O)NCCCn1cccn1 (stereo not drawn) | 97.0 | 1.0 | 101.0 | 9.0 | 6.1
CN(C)c1ccc(Cl)cc1N | 98.0 | -5.0 | 97.0 | -7.5 | 27.6*
COc1ccc(CNC(=O)Cn2ccc(N)nc2=O)cc1 | · | · | · | 5.3 | 32.3*
CCOc1ccc(OCC)c(NC(=O)CSCC(=O)O)c1 | 115.0 | 6.0 | 112.0 | 35.7* | -2.9
CCCCCCCCCCCCN1[C@@H](CC(C)=O)c2cc(C(F)(F)F)ccc2S1(=O)=O | 104.0 | 0.0 | 103.0 | -0.5 | 8.7
Cc1ccc(NC(=O)c2ccc(-c3nn(C)c(=O)c4ccccc34)cc2)cc1 | 96.0 | -1.0 | 96.0 | -10.2 | -4.4
CN(CC(=O)Nc1cccc(F)c1)C(=O)Cn1c(=O)oc2ccccc21 | · | · | · | 3.9 | 22.6*
CCN1CCN(c2sc(S(=O)(=O)CC)nc2S(=O)(=O)c2ccc(Cl)cc2)CC1 | · | · | · | 4.2 | -4.1
Clc1ccc(-c2cn3c(n2)-c2ccccc2C3)cc1Cl | 99.0 | 18.0 | 103.0 | 40.1* | -8.1
CCn1cc(C(=O)OCC(=O)NCc2ccc3c(c2)OCO3)c(=O)c2ccc(C)nc21 | 87.0 | -3.0 | 96.0 | 35.2* | -2.4
CCN(CC(=O)Nc1cccc(C(C)=O)c1)S(=O)(=O)c1ccc(C)cc1 | 89.0 | -12.0 | 87.0 | 4.7 | 42.9*
c1ccc(-c2ncc3c(ccc4ccccc43)n2)cc1 | 102.0 | 0.0 | 102.0 | -6.4 | -1.4
Nc1ccn(CC(=O)NCc2ccc3c(c2)OCO3)c(=O)n1 | · | · | · | -12.6 | 21.1*
O=C1C=C(NCc2ccco2)C2(CCCCC2)O1 | 101.0 | 9.0 | 111.0 | 5.0 | 22.7*
Cc1nccc(-c2sc(-c3cccs3)nc2C)n1 | 99.0 | -3.0 | 101.0 | 38.9* | 14.6
CSc1nc(-c2ccccc2)nn1C(=O)c1ccccc1 | · | · | · | -15.7 | -18.7
